Source: PubChem
The entries come from a sample that favours hits as a whole.
mHTT-CaM PPI inh – mutant huntingtin-calmodulin interaction inhibitors – biochemical, AlphaScreen, primary screen; AlphaScreen His-mHTT/GST-CaM binding, luminescence; inhibition, % at 15 µM; hit rate 3.6% among 190,000; AID 1671202, 2021
Pf apPOL inh – Pf-apPOL inhibitors, biochemical, fluorescence | Plasmodium falciparum apicoplast DNA polymerase (apPOL) | Recombinant Pf-apPOL, molecular beacon fluorescence, 1.5 h | inhibition, % at 10 µM | hit rate 0.25% among 210,000
Hits are given with their value; – = inactive; · = no result shown; + = active, no number; ! = not confirmed by another sample. Rule as the data show it: active = inhibition above about 50%; inactive = the rest.

SMILES	mHTT-CaM PPI inh	Pf apPOL inh
O=C(Nc1nnc(-c2ccco2)o1)c1ccc([N+](=O)[O-])cc1	–	–
COc1ccc2[nH]cc(CCNC(=O)c3ccc(Cl)cc3)c2c1	–	–
O=c1c2c3c(sc2nc2c4ccccc4c(NCC4CCCO4)nn12)CCCC3 (configuration not stated)	65.1	–
Cc1ccc(C)c(Cc2c(C)nc3c(C(=O)NCc4ccccc4)cnn3c2C)c1	–	–
COc1ccc(C2=NC(C(C)C)NC(c3ccccc3O)C2)cc1OC (configuration not stated)	78.0	–
Cc1ccc(C(=O)N2CCC(CCNS(=O)(=O)c3cccc(C#N)c3)CC2)cc1	50.4	–
O=C(Nc1cccc(F)c1)c1cccc(-c2cnc(N3CCCCC3)nc2)c1	–	–
COc1ccccc1-c1nnc(NC(=O)COc2ccccc2)o1	76.7	–
Fc1cccc(Cl)c1CN1CCOCC1	–	–
O=C(c1cccc(F)c1)N1CCCC(c2ccnc(-c3ccc(F)cc3)n2)C1 (configuration not stated)	53.6	–
CC(=O)Nc1nc(C)c(-c2csc(Nc3ccc(C(=O)O)cc3)n2)s1	–	–
O=C(Nc1ccc2c(c1)OCO2)c1ccc([N+](=O)[O-])cc1	–	–
CCc1cccc(C)c1NC(=O)CSc1nnnn1-c1ccc(C(N)=O)cc1	–	–
CC(C)c1ccc(S(=O)(=O)N2CCCC2c2nc(-c3ccc(F)cc3)no2)cc1 (configuration not stated)	–	–
O=C1[C@H]2CCC=C[C@H]2[C@H](c2cccc(Br)c2)N1Cc1ccccc1	65.9	–
CC(C)n1nc(CO)c2c1CCN(C(=O)C1COc3ccccc3O1)C2 (configuration not stated)	–	–
CC(C)(C)N=C1Nc2ncccc2NC12CCN(C(=O)c1cc(-c3cccs3)[nH]n1)CC2	57	–
COc1ccc(OC(=O)c2cc3cc(Br)ccc3oc2=O)cc1	–	–
O=C(Nc1ccccc1C(F)(F)F)C1CCN(c2cncnc2N2CCOCC2)CC1	–	–
C=CCc1ccccc1OCC(O)CN1CCN(c2ccccc2F)CC1 (configuration not stated)	–	–
CN(C)c1ccc(N2CC(=O)SC2=NC#N)cc1	55	·
CC(=O)Nc1ccc(S(=O)(=O)N2CCN(S(=O)(=O)N(C)C)CC2)cc1	–	–
O=C(O)c1ccccc1-c1ccc(/C=C/c2cc(C(F)(F)F)[nH]c(=O)n2)o1	–	–
Cc1nc(N)sc1-c1csc(Nc2ccccn2)n1	87	–
CCCN1CCCc2cc(CCNC(=O)COCC)ccc21	59	–
SMILES	mHTT-CaM PPI inh	Pf apPOL inh
Cc1c(C(=O)NCCCn2ncccc2=O)nnn1-c1nccs1	–	–
Cc1cccc(NC(=O)C2CCN(c3c(C#N)cnc4ccc(F)cc34)CC2)c1	–	–
O=C(NC=Nc1cc([N+](=O)[O-])c(-c2ccncc2)n1-c1ccccc1)c1cccc(O)c1	64	–
COc1ccc(N2C(=O)CSC2c2cc3c(cc2[N+](=O)[O-])OCO3)c(OC)c1 (configuration not stated)	–	–
O=C(Nc1ccc(Cl)cc1Cl)c1cc(S(=O)(=O)NC2CCCCC2)ccc1F	–	–
Cc1ccc(NC(=O)N2CCC(n3cnc4cc(F)ccc4c3=O)CC2)cc1C	–	–
Cc1ccc(-c2coc(-c3ccc(N)cc3)n2)c(C)c1	59.2	–
COc1ccccc1/C=C/C1=NC(=C\c2ccccc2F)/C(=O)O1	–	–
CCCNc1cc(N2CCC(CCC(=O)N3CCN(C4CCCCC4)CC3)CC2)ncn1	–	–
Cn1c(NC(=O)c2ccc(F)cc2)nc2ccccc21	–	–
CCOc1ccccc1NC(=O)c1c(NCc2ccccn2)sc2c1CCCC2	–	–
O=C(COc1ccccc1)Nc1nc2ccc([N+](=O)[O-])cc2s1	–	–
CC(=O)c1c(C)oc2c1c1c(c3ccccc32)OCN(C2CCCCC2)C1	–	–
O=C(O)CC12CC3CC(CC(C3)C1)C2	–	–
CCCCOc1ccc(-c2csc(N)n2)cc1[N+](=O)[O-]	–	–
CNc1nccc(N2CCC(CC(=O)NCCOC)CC2)n1	–	–
CCCN1CCC(=O)N([C@H](CSc2ccccc2)c2ccccc2)CC1	–	–
COCC(=O)N1CCC(CCOCc2ccc(F)cc2)CC1	–	–
CCSc1nnc(-c2ccc(C)c(S(=O)(=O)N3CCN(C)CC3)c2)c2ccccc12	–	–
O=C1NC(=O)N(c2cccc(F)c2)C(=O)/C1=C/c1ccc(N2CCCCC2)o1	–	–
COc1cc(C=C2Oc3c(ccc4c3CN(c3ccc5c(c3)OCO5)CO4)C2=O)cc(OC)c1OC	59.1	–
Cc1cccc(C(=O)N2N=C(C(F)(F)F)CC2(O)c2ccc(Br)cc2)c1 (configuration not stated)	72	–
CC(C)Oc1ccc(C(=O)Nc2c3c(nn2C(C)(C)C)CSC3)cc1	–	83
CCN(C)c1ccc(/C=C(\C#N)c2[nH]nc(N)c2C#N)cc1	–	–
Cc1ccc(Sc2c(C)nn(S(=O)(=O)c3ccccc3[N+](=O)[O-])c2C)cc1	50.0	–
SMILES	mHTT-CaM PPI inh	Pf apPOL inh
COc1ccc(N2CCN(S(=O)(=O)CCNC(=O)NCc3cccs3)CC2)cc1	–	–
CCc1ccc(S(=O)(=O)Nc2ccc(O)cc2)cc1	–	–
CCC(C)NC(=O)C1(c2ccc(NC(=O)C(C)C)cc2)CCCCC1 (configuration not stated)	–	–
CCOc1ccccc1NC(=O)c1ccc(F)c(S(=O)(=O)N2CCOCC2)c1	–	–
CC(C)C(=O)Oc1coc(CSc2nnc(NC(=O)c3cccs3)s2)cc1=O	82.4	73.8
Cc1ccc(C2C3=C(CC(C)(C)CC3=O)N=C3c4ccccc4C(=O)C32)cc1 (configuration not stated)	62	–
COc1cc(O)c(C(CCN2CCCCC2)c2ccc(N(C)C)cc2)c(OC)c1 (configuration not stated)	–	–
N#CC1=C(N)Oc2n[nH]c(-c3ccccn3)c2C1c1ccc(F)cc1 (configuration not stated)	65.0	–
CCc1ccc(NC(=O)C2CCCN(C(=O)c3ccc(Cl)cc3)C2)cc1 (configuration not stated)	–	–
O=C1OC(c2ccc(-c3ccccc3)cc2)=N/C1=C\c1coc2ccccc2c1=O	–	–
CCOC(=O)C(C)Oc1ccc2c(C)c(-c3ccccc3)c(=O)oc2c1 (configuration not stated)	–	–
O=C(Nc1ccc(F)cc1)c1cc(S(=O)(=O)NCc2ccccc2Cl)ccc1F	–	–
CC(NC(=O)CN(C)C)C1CC2CCC1C2 (configuration not stated)	–	–
O=C1OC(c2ccccc2)=C/C1=C1/c2ccccc2-c2ncccc21	67.0	–
